Measured values published in PubChem BioAssay (EPA / NIEHS).
Inconclusive results are not listed. Calls of active or inactive are those of the source. The calls were made as follows, unless noted: active = hit-call score of the fitted dose curve at least 0.9, where 1 is the maximum; inactive = score below 0.9.

How the values were obtained:
[1] = biological target: Bile acid receptor (Homo sapiens) (UniProt Q96RI1); experiment: ATG_FXR_TRANS: Attagene TRANS-FACTORIAL HepG2 Assay for Farnesoid X Receptor (FXR) (AID 2282979; active = hit-call score of the fitted dose curve at least 0.9, where 1 is the maximum;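 also: hits raise reporter mRNA above DMSO so AC50 marks FXR activation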); conditions: HepG2 Attagene TRANS FXR-GAL4 reporter transcription
Procedure, shortened: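 Transient transfection of HepG2 with multiplexed GAL4-UAS reporter units; exogenous FXR-GAL4 chimera. Dose 24 h → TriZol RNA → oligo(dT) RT → PCR, 6-FAM primer extension, HpaI cut → CE. Gain vs DMSO.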

[2] = biological target: Oxysterols receptor LXR-beta (Homo sapiens) (UniProt P55055); experiment: ATG_LXRb_TRANS: Attagene TRANS-FACTORIAL HepG2 Assay for human Liver X Receptor beta (LXRb) (AID 2282981; active = hit-call score of the fitted dose curve at least 0.9, where 1 is the maximum); conditions: HepG2 Attagene TRANS GAL4-LXRb reporter, mRNA
Procedure, shortened: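 HepG2 cells transiently transfected with multiple reporter transcription units carrying chimeric NR-Gal4 proteins acting on GAL4-UAS reporters; compound exposure 24 h. Reporter mRNA quantified by RT-PCR, 6-FAM labelling, HpaI digestion and capillary electrophoresis; gain of signal versus DMSO.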

[3] = biological target: Hepatocyte nuclear factor 4-alpha (Homo sapiens) (UniProt P41235); experiment: ATG_HNF4a_TRANS: Attagene TRANS-FACTORIAL HepG2 Assay for human Hepatocyte Nuclear Factor 4 alpha (HNF4a) (AID 2282982; active = hit-call score of the fitted dose curve at least 0.9, where 1 is the maximum); conditions: HepG2 HNF4a transactivation reporter, mRNA readout
Procedure, shortened: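 HepG2 cells transiently transfected with multiplexed GAL4-UAS reporter units responsive to chimeric NR-GAL4 proteins; compound exposure 24 h. Reporter mRNA quantified by RT-PCR, 6-FAM labelling, HpaI digestion and capillary electrophoresis; gain of signal versus DMSO baseline.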

[4] = ATG_M_06_TRANS: Attagene TRANS-FACTORIAL HepG2 Assay for M06 Transcription Factor (Internal Marker) (AID 2282983; active = hit-call score of the fitted dose curve at least 0.9, where 1 is the maximum;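 also: reporter transcript level by RT-PCR then capillary electrophoresis fluorescence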); conditions: HepG2 Attagene TRANS M06 internal marker reporter
Procedure, shortened: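 Transfect HepG2 with MRTUs → dose compounds 24 h → isolate RNA, oligo(dT) RT → PCR with reporter primers → 6-FAM primer extension → HpaI digest → CE fragment analysis. Positive direction vs DMSO.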

[5] = biological target: Transcriptional activator Myb (Homo sapiens) (UniProt P10242); experiment: ATG_Myb_CIS: Attagene CIS-FACTORIAL HepG2 Assay for human Myeloblastosis (Myb) Proto-Oncogene Transcription Factor (AID 2282986); conditions: HepG2 Attagene CIS-FACTORIAL Myb reporter transcription; actives raise or lower the signal
Procedure, shortened: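 Transiently transfected HepG2 cells carrying a multiplexed cis-promoter reporter set report endogenous Myb activity after 24 h compound exposure. Reporter mRNA is read by RT-PCR with capillary electrophoresis of fluorescent products, fitted bidirectionally against DMSO.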

[6] = biological target: Nuclear respiratory factor 1 (Homo sapiens) (UniProt Q16656); experiment: ATG_NRF1_CIS: Attagene CIS-FACTORIAL HepG2 Assay for human Nuclear Respiratory Factor 1 (NRF1) Orphan Gene (AID 2282987); conditions: HepG2 NRF1 cis-element reporter, Attagene multiplex; actives raise or lower the signal
Procedure, shortened: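 HepG2 cells transiently transfected with multiple cis-regulated reporter units, exposed 24 h. Reporter mRNAs measured by RT-PCR, fluorescent labelling, HpaI digestion and capillary electrophoresis; bidirectional fitting against DMSO.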

[7] = ATG_NFI_CIS: Attagene CIS-FACTORIAL HepG2 Assay for human Nuclear Factor I (NFI) (AID 2282989); conditions: HepG2 cis-regulatory reporter, NFI response element transcription; actives raise or lower the signal
Procedure, shortened: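 Transient MRTU transfection of HepG2 → 24 h chemical dosing → total RNA, oligo(dT) RT → PCR, 6-FAM primer extension, HpaI cut → capillary electrophoresis. Endpoint fitted bidirectionally relative to DMSO.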

[8] = biological target: Myc proto-oncogene protein (Homo sapiens) (UniProt P01106); experiment: ATG_Myc_CIS: Attagene CIS-FACTORIAL HepG2 Assay for human Myelocytomatosis (Myc) Proto-Oncogene Transcription Factor (AID 2282990); conditions: HepG2, Attagene cis-reporter transcription factor activity; actives raise or lower the signal
Procedure, shortened: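 Multiplexed cis-reporter transcription in HepG2 cells after 24 h chemical treatment. Reporter mRNA measured by RT-PCR and capillary electrophoresis fluorescence; activity fitted bidirectionally against DMSO control.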

[9] = ATG_NF_kB_CIS: Attagene CIS-FACTORIAL HepG2 Assay for human Nuclear Factor Kappa B (NF-kB) (AID 2282991); conditions: HepG2 Attagene cis-factorial NF-kB reporter mRNA; actives raise or lower the signal
Procedure, shortened: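 HepG2 cells transfected with cis-promoter-driven reporter units, so endogenous transcription factor activity is measured. Reporter mRNA quantified 24 h after dosing by RT-PCR and capillary electrophoresis, with bidirectional fitting against DMSO.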

[10] = ATG_NRF2_ARE_CIS: Attagene CIS-FACTORIAL HepG2 Assay for human Nuclear Factor Erythroid 2 Related Factor 2 (NFR2) response to Antioxidant Response Elements (ARE) (AID 2282992); conditions: HepG2 Attagene ARE/NRF2 reporter, transcription factor activity; actives raise or lower the signal
Procedure, shortened: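 Cis-factorial assay: transfected HepG2 reporter library, 24 h dosing, mRNA readout via RT-PCR/CE; DMSO-referenced bidirectional analysis.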

[11] = biological target: Cellular tumor antigen p53 (Homo sapiens) (UniProt P04637); experiment: ATG_p53_CIS: Attagene CIS-FACTORIAL HepG2 Assay for human p53 Transcription Factor (AID 2282994); conditions: HepG2 p53 cis-element reporter, Attagene mRNA; actives raise or lower the signal
Procedure, shortened: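 Using HepG2 hepatoma cells carrying cis-acting multiplexed reporters, mRNA induction is detected after a 24 h exposure. Gain- and loss-of-signal responses are fitted relative to DMSO-treated cells.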

[12] = biological target: Oxysterols receptor LXR-alpha (Homo sapiens) (UniProt Q13133); experiment: ATG_LXRa_TRANS: Attagene TRANS-FACTORIAL HepG2 Assay for human Liver X Receptor alpha (LXRa) (AID 2282980; active = hit-call score of the fitted dose curve at least 0.9, where 1 is the maximum); conditions: HepG2 Attagene TRANS reporter, LXRa transactivation
Procedure, shortened: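 Transfect HepG2 with GAL4-UAS multiplex reporter constructs (TRANS format, chimeric receptor-GAL4); treat 24 h; extract RNA, reverse-transcribe, PCR-amplify, FAM-label, HpaI-digest; resolve fragments by capillary electrophoresis. Upward response vs DMSO.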

[13] = ATG_M_32_TRANS: Attagene TRANS-FACTORIAL HepG2 Assay for M32 Transcription Factor (Internal Marker) (AID 2282984; active = hit-call score of the fitted dose curve at least 0.9, where 1 is the maximum;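 also: transcript level of a background control reporter unit measured by RT-PCR and capillary electrophoresis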); conditions: HepG2 Attagene TRANS M32 internal marker reporter
Procedure, shortened: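 HepG2 cells transiently transfected with multiple GAL4-UAS reporter transcription units, dosed for 24 hours; reporter mRNA quantified by RT-PCR, 6-FAM primer extension, HpaI digestion and capillary electrophoresis. Gain-of-signal fitted versus DMSO baseline; internal background-control marker.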

[14] = ATG_Oct_MLP_CIS: Attagene CIS-FACTORIAL HepG2 Assay for human Octamer-Binding Transcription Factor (Oct) (AID 2282993); conditions: HepG2 Attagene cis-factorial Oct reporter, mRNA; actives raise or lower the signal
Procedure, shortened: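 Transient MRTU transfection of HepG2 → 24 h compound treatment → RNA isolation, reverse transcription, PCR → 6-FAM primer extension, HpaI digest → capillary electrophoresis. Activity fitted both directions against DMSO.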

[15] = biological target: Nuclear receptor subfamily 4 group A member 2 (Homo sapiens) (UniProt P43354); experiment: ATG_NURR1_TRANS: Attagene TRANS-FACTORIAL HepG2 Assay for human Nuclear Receptor Related Protein 1 (NURR1) (AID 2282985; active = hit-call score of the fitted dose curve at least 0.9, where 1 is the maximum); conditions: HepG2 Attagene TRANS reporter, mRNA readout
Procedure, shortened: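 HepG2 cells transiently transfected with GAL4-UAS reporter units and chimeric NR-Gal4 constructs; chemical exposure 24 h. Reporter mRNA quantified by RT-PCR, fluorescent labelling and capillary electrophoresis; gain of signal fitted relative to DMSO baseline.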

Sequence of Oxysterols receptor LXR-alpha (Homo sapiens) (Q13133 whole entry, looked up, the tested form may be a part): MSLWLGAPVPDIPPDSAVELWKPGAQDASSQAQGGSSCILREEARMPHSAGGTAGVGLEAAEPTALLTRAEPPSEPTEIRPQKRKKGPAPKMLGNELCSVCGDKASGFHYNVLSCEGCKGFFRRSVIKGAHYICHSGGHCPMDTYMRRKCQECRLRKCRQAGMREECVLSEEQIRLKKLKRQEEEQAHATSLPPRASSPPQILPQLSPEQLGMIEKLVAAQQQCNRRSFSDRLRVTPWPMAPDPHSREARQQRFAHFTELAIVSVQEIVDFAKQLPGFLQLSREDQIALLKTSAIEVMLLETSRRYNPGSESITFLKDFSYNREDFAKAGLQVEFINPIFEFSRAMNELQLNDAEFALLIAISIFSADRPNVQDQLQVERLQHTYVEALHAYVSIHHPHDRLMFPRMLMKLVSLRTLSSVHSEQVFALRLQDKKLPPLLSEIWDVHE
Sequence of Nuclear receptor subfamily 4 group A member 2 (Homo sapiens) (P43354 whole entry, looked up, the tested form may be a part): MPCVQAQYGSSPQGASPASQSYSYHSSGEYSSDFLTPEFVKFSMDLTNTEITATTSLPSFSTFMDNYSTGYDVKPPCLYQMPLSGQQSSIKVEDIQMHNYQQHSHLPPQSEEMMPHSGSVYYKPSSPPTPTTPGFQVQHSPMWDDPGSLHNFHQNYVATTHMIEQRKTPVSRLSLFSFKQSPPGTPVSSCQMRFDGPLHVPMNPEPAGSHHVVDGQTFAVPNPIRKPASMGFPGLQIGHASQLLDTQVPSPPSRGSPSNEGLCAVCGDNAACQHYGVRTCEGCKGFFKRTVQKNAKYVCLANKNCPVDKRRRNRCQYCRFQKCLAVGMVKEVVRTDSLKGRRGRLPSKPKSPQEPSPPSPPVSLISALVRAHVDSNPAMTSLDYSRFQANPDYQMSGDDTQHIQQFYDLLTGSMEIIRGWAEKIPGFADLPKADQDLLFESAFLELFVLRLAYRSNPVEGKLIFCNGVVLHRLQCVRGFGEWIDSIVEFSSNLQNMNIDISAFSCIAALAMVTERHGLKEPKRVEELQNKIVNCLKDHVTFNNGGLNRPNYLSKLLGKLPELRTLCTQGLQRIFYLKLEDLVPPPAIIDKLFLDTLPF
Sequence of Nuclear respiratory factor 1 (Homo sapiens) (Q16656 whole entry, looked up): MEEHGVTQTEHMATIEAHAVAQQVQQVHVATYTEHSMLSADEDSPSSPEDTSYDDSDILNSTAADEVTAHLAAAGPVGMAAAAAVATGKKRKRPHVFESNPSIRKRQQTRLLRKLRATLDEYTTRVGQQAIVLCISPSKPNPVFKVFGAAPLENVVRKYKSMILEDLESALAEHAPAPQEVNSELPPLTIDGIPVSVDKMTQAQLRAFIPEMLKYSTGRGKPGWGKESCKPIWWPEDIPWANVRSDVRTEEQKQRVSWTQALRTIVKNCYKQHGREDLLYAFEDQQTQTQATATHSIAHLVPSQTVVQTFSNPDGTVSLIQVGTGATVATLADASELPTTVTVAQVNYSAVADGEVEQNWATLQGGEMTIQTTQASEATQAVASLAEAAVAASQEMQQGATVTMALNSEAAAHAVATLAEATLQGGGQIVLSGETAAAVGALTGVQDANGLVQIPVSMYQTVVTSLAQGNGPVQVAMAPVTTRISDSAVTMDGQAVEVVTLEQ
Sequence of Hepatocyte nuclear factor 4-alpha (Homo sapiens) (P41235 whole entry, looked up, the tested form may be a part): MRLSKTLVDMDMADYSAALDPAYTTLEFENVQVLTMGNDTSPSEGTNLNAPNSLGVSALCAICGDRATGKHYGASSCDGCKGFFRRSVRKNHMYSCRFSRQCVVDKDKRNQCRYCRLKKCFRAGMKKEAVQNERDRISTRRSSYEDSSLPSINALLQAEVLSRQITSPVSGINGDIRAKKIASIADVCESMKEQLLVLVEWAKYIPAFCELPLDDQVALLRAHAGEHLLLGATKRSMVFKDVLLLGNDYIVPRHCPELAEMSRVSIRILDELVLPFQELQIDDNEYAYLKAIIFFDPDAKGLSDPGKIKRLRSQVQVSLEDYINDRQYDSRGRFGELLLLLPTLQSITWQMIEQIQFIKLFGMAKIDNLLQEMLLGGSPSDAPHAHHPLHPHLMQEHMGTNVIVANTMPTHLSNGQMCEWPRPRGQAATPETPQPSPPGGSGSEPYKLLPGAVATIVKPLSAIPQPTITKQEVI
Sequence of Myc proto-oncogene protein (Homo sapiens) (P01106 whole entry, looked up): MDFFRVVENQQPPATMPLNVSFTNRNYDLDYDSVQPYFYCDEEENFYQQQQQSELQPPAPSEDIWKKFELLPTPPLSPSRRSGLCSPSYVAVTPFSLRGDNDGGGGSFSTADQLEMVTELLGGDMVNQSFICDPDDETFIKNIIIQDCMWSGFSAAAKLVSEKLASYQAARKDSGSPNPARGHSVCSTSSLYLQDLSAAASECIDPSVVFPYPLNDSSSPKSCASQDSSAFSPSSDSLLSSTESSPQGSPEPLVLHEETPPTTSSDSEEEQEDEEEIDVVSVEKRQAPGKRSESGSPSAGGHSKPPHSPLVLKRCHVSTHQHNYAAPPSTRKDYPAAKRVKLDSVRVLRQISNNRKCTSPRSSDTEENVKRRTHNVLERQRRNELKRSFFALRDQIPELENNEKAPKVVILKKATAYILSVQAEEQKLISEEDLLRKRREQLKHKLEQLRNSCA
Sequence of Transcriptional activator Myb (Homo sapiens) (P10242 whole entry, looked up): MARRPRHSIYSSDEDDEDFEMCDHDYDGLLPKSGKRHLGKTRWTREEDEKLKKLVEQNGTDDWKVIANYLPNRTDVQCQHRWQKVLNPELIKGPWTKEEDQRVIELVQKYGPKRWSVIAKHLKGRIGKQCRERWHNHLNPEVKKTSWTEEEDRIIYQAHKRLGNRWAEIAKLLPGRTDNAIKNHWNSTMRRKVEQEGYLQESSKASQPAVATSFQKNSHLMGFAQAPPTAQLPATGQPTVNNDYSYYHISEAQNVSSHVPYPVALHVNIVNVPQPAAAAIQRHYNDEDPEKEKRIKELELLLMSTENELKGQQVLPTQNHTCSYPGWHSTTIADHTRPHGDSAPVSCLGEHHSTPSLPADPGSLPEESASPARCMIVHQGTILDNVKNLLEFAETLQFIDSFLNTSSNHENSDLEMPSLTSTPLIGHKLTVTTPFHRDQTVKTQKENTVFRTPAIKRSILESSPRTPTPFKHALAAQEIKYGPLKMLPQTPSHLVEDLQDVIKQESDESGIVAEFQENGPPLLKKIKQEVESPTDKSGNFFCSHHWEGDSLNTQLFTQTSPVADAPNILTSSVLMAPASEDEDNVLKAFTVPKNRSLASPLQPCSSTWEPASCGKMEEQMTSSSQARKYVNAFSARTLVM
Sequence of Bile acid receptor (Homo sapiens) (Q96RI1 whole entry, looked up, the tested form may be a part): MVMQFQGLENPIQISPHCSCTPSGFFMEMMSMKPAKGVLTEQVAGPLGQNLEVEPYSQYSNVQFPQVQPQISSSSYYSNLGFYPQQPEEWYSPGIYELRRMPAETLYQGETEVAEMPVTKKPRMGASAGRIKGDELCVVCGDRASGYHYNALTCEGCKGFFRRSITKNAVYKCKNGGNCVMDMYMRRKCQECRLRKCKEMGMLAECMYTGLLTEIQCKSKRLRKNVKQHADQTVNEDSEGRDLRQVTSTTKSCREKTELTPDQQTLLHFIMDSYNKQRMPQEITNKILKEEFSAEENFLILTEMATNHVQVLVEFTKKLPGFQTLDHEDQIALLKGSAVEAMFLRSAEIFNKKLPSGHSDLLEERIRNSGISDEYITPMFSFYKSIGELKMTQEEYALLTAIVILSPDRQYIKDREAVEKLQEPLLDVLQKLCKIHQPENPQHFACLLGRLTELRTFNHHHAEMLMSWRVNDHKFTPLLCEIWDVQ
Sequence of Cellular tumor antigen p53 (Homo sapiens) (P04637 whole entry, looked up): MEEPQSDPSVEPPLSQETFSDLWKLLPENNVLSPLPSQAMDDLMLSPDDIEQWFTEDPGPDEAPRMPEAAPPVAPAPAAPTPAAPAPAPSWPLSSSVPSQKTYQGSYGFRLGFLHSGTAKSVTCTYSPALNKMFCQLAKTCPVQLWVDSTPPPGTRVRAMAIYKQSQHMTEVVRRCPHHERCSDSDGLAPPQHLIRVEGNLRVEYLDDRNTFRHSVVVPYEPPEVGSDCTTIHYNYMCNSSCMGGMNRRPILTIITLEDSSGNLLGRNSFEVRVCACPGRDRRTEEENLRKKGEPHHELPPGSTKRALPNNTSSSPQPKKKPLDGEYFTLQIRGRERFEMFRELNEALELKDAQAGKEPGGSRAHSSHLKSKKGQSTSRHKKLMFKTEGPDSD
Sequence of Oxysterols receptor LXR-beta (Homo sapiens) (P55055 whole entry, looked up, the tested form may be a part): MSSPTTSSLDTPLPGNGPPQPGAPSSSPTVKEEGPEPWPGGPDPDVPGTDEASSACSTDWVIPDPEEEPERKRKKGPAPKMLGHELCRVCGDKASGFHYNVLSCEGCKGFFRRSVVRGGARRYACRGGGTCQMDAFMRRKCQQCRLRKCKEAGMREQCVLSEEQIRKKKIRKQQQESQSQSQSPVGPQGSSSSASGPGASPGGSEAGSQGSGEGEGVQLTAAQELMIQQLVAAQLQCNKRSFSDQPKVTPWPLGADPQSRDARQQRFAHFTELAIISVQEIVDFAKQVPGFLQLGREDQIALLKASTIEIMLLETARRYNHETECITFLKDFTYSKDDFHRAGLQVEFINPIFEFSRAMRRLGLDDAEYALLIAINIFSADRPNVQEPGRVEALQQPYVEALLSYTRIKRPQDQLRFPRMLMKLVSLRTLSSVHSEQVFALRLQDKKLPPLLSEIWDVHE

SMILES	outcome [1]	outcome [2]	outcome [3]	outcome [4]	outcome [5]	outcome [6]	outcome [7]	outcome [8]	outcome [9]	outcome [10]	outcome [11]	outcome [12]	outcome [13]	outcome [14]	outcome [15]	AC50 [10]
NC(=O)c1ccccc1O	inactive	inactive	inactive	inactive	inactive	inactive	inactive	inactive	inactive	inactive	inactive	–	–	–	–	–
O=C1C=CC(=O)O1	inactive	–	inactive	inactive	inactive	–	inactive	inactive	inactive	inactive	inactive	inactive	inactive	inactive	–	–
COCC(C)N (stereo unspecified)	inactive	–	–	inactive	inactive	–	inactive	inactive	inactive	inactive	inactive	inactive	inactive	inactive	inactive	–
Nc1ccc(-c2ccc(F)cc2)cc1	inactive	–	inactive	–	inactive	inactive	inactive	inactive	inactive	inactive	inactive	–	inactive	inactive	–	–
CC(C)COC(=O)C=Cc1ccccc1	inactive	inactive	–	inactive	inactive	inactive	inactive	inactive	inactive	–	inactive	inactive	–	inactive	inactive	18.4 µM (active)
CC=CCO	inactive	–	inactive	inactive	inactive	–	inactive	inactive	inactive	inactive	inactive	–	inactive	inactive	inactive	–
CCCCCCCCO[C@@H]1O[C@H](CO)[C@@H](O)[C@H](O)[C@H]1O	inactive	inactive	inactive	–	inactive	–	inactive	inactive	–	inactive	inactive	–	inactive	–	inactive	–
O=C1OC(=O)c2cc(Oc3ccc4c(c3)C(=O)OC4=O)ccc21	inactive	inactive	inactive	inactive	inactive	inactive	inactive	inactive	inactive	inactive	inactive	–	–	inactive	–	–
O=Cc1ccc(CO)o1	inactive	–	inactive	inactive	inactive	inactive	inactive	inactive	–	inactive	–	–	inactive	inactive	inactive	–
Cc1ccc(OC(=O)CC(C)C)cc1	inactive	inactive	–	inactive	inactive	inactive	inactive	inactive	–	inactive	–	–	inactive	inactive	inactive	–
NC(=O)N=NC(N)=O	inactive	inactive	inactive	inactive	inactive	–	inactive	inactive	inactive	–	inactive	–	–	inactive	inactive	–
